# Assay results: the supplement of paper PMC10037445
# Over roughly 2,900 compounds, “NF-kB SEAP reporter activity, fold change vs agonist alone” has its median near 0.99; the highest 2% begin near 2.6. The sample as a whole holds a higher share of the highest values than the screen did.
# Experiments:
# [1] = system: RAW-Dual; assay: NF-kB SEAP reporter activity, fold change vs agonist alone; cytotoxicity flag (confluency mask): cytotoxic (confluency <70% of control); higher = enhanced NF-kB activity
# In short: (§1)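 RAW-Dual macrophages (50,000 cells/well in DMEM, 384-well plates) received 50 nL of library stock by pin tool, then a PRR agonist 1 h later, and were kept at 37 °C, 5% CO2. After 20 hours, supernatant was read for IRF by QuantiLuc luminescence and for NF-κB by QuantiBlue absorbance at 620 nm. Reporter activity is fold change over agonist-alone wells. Cytotoxic wells had IncuCyte confluency below 70% of agonist controls in both mask sets.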
# [2] = system: RAW-Dual; assay: NF-kB SEAP reporter activity, fold change vs agonist alone; higher = enhanced NF-kB activity
# In short: as §1
# [3] = system: RAW-Dual; assay: NF-kB SEAP reporter activity, fold change vs agonist alone; cytotoxicity flag (confluency mask): not cytotoxic; higher = enhanced NF-kB activity
# In short: as §1
# [4] = agonist: ODN 1826 (TLR9) 0.5 ug/mL
# [5] = agonist: Pam2CSK4 (TLR2/6) 0.1 ug/mL
# [6] = agonist: Pam3CSK4 (TLR2/1) 0.1 ug/mL
# [7] = library stock concentration (final ~1000-fold dilution): 10 mM, cytotoxicity flag (confluency mask): not cytotoxic, agonist: Imiquimod (TLR7) […]
# [8] = library stock concentration (final ~1000-fold dilution): 10 mM, cytotoxicity flag (confluency mask): not cytotoxic, agonist: MPLA (TLR4) […]
structure (smiles),measurement,setting,value
COc1ccc(C=Cc2cc(OC)c(OC)c(OC)c2)cc1OP(=O)(O)O (library stock concentration (final ~1000-fold dilution): 10 mM water),NF-kB SEAP reporter activity,[1]; agonist: LPS (TLR4) 0.1 ug/mL,5.99
same,NF-kB SEAP reporter activity,[1]; [4],2.48
same,NF-kB SEAP reporter activity,[1]; [5],2.34
same,NF-kB SEAP reporter activity,[1]; [6],2.65
COc1ccc(C=Cc2cc(OC)c(OC)c(OC)c2)cc1OP(=O)(O)O,NF-kB SEAP reporter activity,"[2]; library stock concentration (final ~1000-fold dilution): 10 mM water, cytotoxicity flag (confluency mask): cytotoxic (confluency <70% of control), agonist: Imiquimod (TLR7) […]",1.67
same,NF-kB SEAP reporter activity,"[2]; library stock concentration (final ~1000-fold dilution): 10 mM water, cytotoxicity flag (confluency mask): cytotoxic (confluency <70% of control), agonist: MPLA (TLR4) […]",2.09
COc1cc(/C=C/C(=O)O)ccc1O (library stock concentration (final ~1000-fold dilution): 10 mM),NF-kB SEAP reporter activity,[3]; agonist: LPS (TLR4) 0.1 ug/mL,1.16
same,NF-kB SEAP reporter activity,[3]; [4],1.12
same,NF-kB SEAP reporter activity,[3]; [5],1.17
same,NF-kB SEAP reporter activity,[3]; [6],1.04
COc1ccc(C(=O)C=Cc2cc(OC)c(OC)c(OC)c2)cc1OC (library stock concentration (final ~1000-fold dilution): 20 mM),NF-kB SEAP reporter activity,[1]; agonist: LPS (TLR4) 0.1 ug/mL,0.326
same,NF-kB SEAP reporter activity,[1]; [4],0.215
same,NF-kB SEAP reporter activity,[1]; [5],0.0975
same,NF-kB SEAP reporter activity,[1]; [6],0.176
COc1ccc(/C=C/C(=O)O)cc1OC,NF-kB SEAP reporter activity,[2]; [7],0.805
same,NF-kB SEAP reporter activity,[2]; [8],1.05
COc1cc(C=CC(=O)CC(=O)C=Cc2ccc(O)c(OC)c2)ccc1O (library stock concentration (final ~1000-fold dilution): 100 mM),NF-kB SEAP reporter activity,[3]; agonist: LPS (TLR4) 0.1 ug/mL,0.303
same,NF-kB SEAP reporter activity,[3]; [4],0.197
same,NF-kB SEAP reporter activity,[3]; [5],0.13
same,NF-kB SEAP reporter activity,[3]; [6],0.242
COc1ccc(/C=C\c2cc(OC)c(OC)c(OC)c2)cc1O,NF-kB SEAP reporter activity,[2]; [7],1.63
same,NF-kB SEAP reporter activity,[2]; [8],2.07
COc1ccc(C(=O)C=Cc2cc(OC)c(OC)c(OC)c2)cc1OC,NF-kB SEAP reporter activity,"[2]; library stock concentration (final ~1000-fold dilution): 20 mM, cytotoxicity flag (confluency mask): cytotoxic (confluency <70% of control), agonist: Imiquimod (TLR7) […]",0.192
same,NF-kB SEAP reporter activity,"[2]; library stock concentration (final ~1000-fold dilution): 20 mM, cytotoxicity flag (confluency mask): cytotoxic (confluency <70% of control), agonist: MPLA (TLR4) […]",0.302
COc1ccc(/C=C\c2cc(OC)c(OC)c(OC)c2)cc1O (library stock concentration (final ~1000-fold dilution): 10 mM),NF-kB SEAP reporter activity,[3]; agonist: LPS (TLR4) 0.1 ug/mL,4.68
same,NF-kB SEAP reporter activity,[3]; [4],2.84
same,NF-kB SEAP reporter activity,[3]; [5],1.69
same,NF-kB SEAP reporter activity,[3]; [6],2.62
COc1ccc(/C=C/C(=O)O)cc1OC (library stock concentration (final ~1000-fold dilution): 10 mM),NF-kB SEAP reporter activity,[3]; agonist: LPS (TLR4) 0.1 ug/mL,1.43
same,NF-kB SEAP reporter activity,[3]; [4],1.15
same,NF-kB SEAP reporter activity,[3]; [5],1.15
same,NF-kB SEAP reporter activity,[3]; [6],1.14
CCC(C)C(NC(=O)C(CCCCN)NC(=O)C(CCC(=O)O)NN)C(=O)NC(CCC(N)=O)C(=O)NC(C)C(=O)NC(CCCCN)C(=O)N1CCCC1C(=O)NC(C)C(=O)C(=O)C(CC(C)C)NC(=O)C(CCC(N)=O)NC(=O)C(NC(=O)C(NC(=O)C(CCCNC(=N)N)NC(=O)C(Cc1ccccc1)NC(=O)C(CCCCNNC(Cc1ccccc1)C(=O)NC(CO)C(=O)NC(CCC(=O)O)C(=O)NC(CO)C(=O)NC(C(=O)NC(CC(N)=O)C(=O)NC(C=O)CO)C(C)O)NC(=O)C(Cc1ccccc1)NC(=O)C(CO)NC(=O)C(CCC(=O)O)NC(=O)C(CO)NC(=O)C(NC(=O)C(CC(N)=O)NC(=O)C(N)CO)C(C)O)C(C)C)C(C)O (stereo not drawn),NF-kB SEAP reporter activity,"[2]; library stock concentration (final ~1000-fold dilution): 10 mM water, cytotoxicity flag (confluency mask): not cytotoxic, agonist: Imiquimod (TLR7) […]",0.927
same,NF-kB SEAP reporter activity,"[2]; library stock concentration (final ~1000-fold dilution): 10 mM water, cytotoxicity flag (confluency mask): not cytotoxic, agonist: MPLA (TLR4) […]",1.03
CCC(C)C(NC(=O)C(CCCCN)NC(=O)C(CCC(=O)O)NN)C(=O)NC(CCC(N)=O)C(=O)NC(C)C(=O)NC(CCCCN)C(=O)N1CCCC1C(=O)NC(C)C(=O)C(=O)C(CC(C)C)NC(=O)C(CCC(N)=O)NC(=O)C(NC(=O)C(NC(=O)C(CCCNC(=N)N)NC(=O)C(Cc1ccccc1)NC(=O)C(CCCCNNC(Cc1ccccc1)C(=O)NC(CO)C(=O)NC(CCC(=O)O)C(=O)NC(CO)C(=O)NC(C(=O)NC(CC(N)=O)C(=O)NC(C=O)CO)C(C)O)NC(=O)C(Cc1ccccc1)NC(=O)C(CO)NC(=O)C(CCC(=O)O)NC(=O)C(CO)NC(=O)C(NC(=O)C(CC(N)=O)NC(=O)C(N)CO)C(C)O)C(C)C)C(C)O (stereo not drawn) (library stock concentration (final ~1000-fold dilution): 10 mM water),NF-kB SEAP reporter activity,[3]; agonist: LPS (TLR4) 0.1 ug/mL,1.1
same,NF-kB SEAP reporter activity,[3]; [4],1.16
same,NF-kB SEAP reporter activity,[3]; [5],1.13
same,NF-kB SEAP reporter activity,[3]; [6],1.74
O=c1cc(-c2ccc(O)cc2)oc2c(C3OC(CO)C(O)C(O)C3O)c(O)cc(O)c12 (stereo not drawn),NF-kB SEAP reporter activity,[2]; [7],0.887
same,NF-kB SEAP reporter activity,[2]; [8],0.994
O=c1cc(-c2ccc(O)cc2)oc2c(C3OC(CO)C(O)C(O)C3O)c(O)cc(O)c12 (stereo not drawn) (library stock concentration (final ~1000-fold dilution): 10 mM),NF-kB SEAP reporter activity,[3]; agonist: LPS (TLR4) 0.1 ug/mL,0.978
same,NF-kB SEAP reporter activity,[3]; [4],0.919
same,NF-kB SEAP reporter activity,[3]; [5],1
same,NF-kB SEAP reporter activity,[3]; [6],1.31
N#Cc1cc(N2CCC(C(=O)N3N=CCC3c3cc(F)cc(F)c3)CC2)ncn1 (stereo not drawn) (library stock concentration (final ~1000-fold dilution): 10 mM),NF-kB SEAP reporter activity,[3]; agonist: LPS (TLR4) 0.1 ug/mL,1.25
same,NF-kB SEAP reporter activity,[3]; [4],1.05
same,NF-kB SEAP reporter activity,[3]; [5],0.796
same,NF-kB SEAP reporter activity,[3]; [6],0.84
N#Cc1cc(N2CCC(C(=O)N3N=CCC3c3cc(F)cc(F)c3)CC2)ncn1 (stereo not drawn),NF-kB SEAP reporter activity,[2]; [7],1.09
same,NF-kB SEAP reporter activity,[2]; [8],1.26
Cn1cc(-c2[nH]c3cc(NC(=O)C(N)C4CCCCC4)cc4c3c2C=NNC4=O)cn1 (stereo not drawn) (library stock concentration (final ~1000-fold dilution): 10 mM),NF-kB SEAP reporter activity,[3]; agonist: LPS (TLR4) 0.1 ug/mL,3.51
same,NF-kB SEAP reporter activity,[3]; [4],2.74
same,NF-kB SEAP reporter activity,[3]; [5],1.6
same,NF-kB SEAP reporter activity,[3]; [6],1.8
Cn1cc(-c2[nH]c3cc(NC(=O)C(N)C4CCCCC4)cc4c3c2C=NNC4=O)cn1 (stereo not drawn),NF-kB SEAP reporter activity,[2]; [7],2.17
same,NF-kB SEAP reporter activity,[2]; [8],2.16
CC(C)C(NC(=O)C(CC(=O)O)NC(=O)C(CCCCN)NC(=O)C(N)CCCNC(=N)N)C(=O)NC(Cc1ccc(O)cc1)C(=O)O (stereo not drawn),NF-kB SEAP reporter activity,[2]; [7],1.14
same,NF-kB SEAP reporter activity,[2]; [8],0.967
CC(C)C(NC(=O)C(CC(=O)O)NC(=O)C(CCCCN)NC(=O)C(N)CCCNC(=N)N)C(=O)NC(Cc1ccc(O)cc1)C(=O)O (stereo not drawn) (library stock concentration (final ~1000-fold dilution): 10 mM),NF-kB SEAP reporter activity,[3]; agonist: LPS (TLR4) 0.1 ug/mL,1.27
same,NF-kB SEAP reporter activity,[3]; [4],1.1
same,NF-kB SEAP reporter activity,[3]; [5],1.19
same,NF-kB SEAP reporter activity,[3]; [6],1.17
CNC(=O)C(NC(=O)C(CC(C)C)C(O)C(=O)NO)C(C)(C)C (stereo not drawn) (library stock concentration (final ~1000-fold dilution): 10 mM),NF-kB SEAP reporter activity,[3]; agonist: LPS (TLR4) 0.1 ug/mL,1.09
same,NF-kB SEAP reporter activity,[3]; [4],1.01
same,NF-kB SEAP reporter activity,[3]; [5],1.04
same,NF-kB SEAP reporter activity,[3]; [6],1.01
CNC(=O)C(NC(=O)C(CC(C)C)C(O)C(=O)NO)C(C)(C)C (stereo not drawn),NF-kB SEAP reporter activity,[2]; [7],1.08
same,NF-kB SEAP reporter activity,[2]; [8],1.38
